Experiment [1] can be described thus: BSK_LPS_PGE2: BioMAP Diversity Plus: LPS Assay for Prostaglandin E2 (PGE2) Biomarker Activity (AID 2283082). To be noted: primary human HUVEC with PBMC; actives raise or lower the signal. Put shortly: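 PGE2 release measured by ELISA in an LPS-activated co-culture of human umbilical vein endothelial cells and peripheral blood mononuclear cells, read at 24 h post-dosing. DMSO served as baseline for bidirectional curve fitting.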

Read-out in experiment [2]: Macrophage colony-stimulating factor (MCSF), CSF1 (gene 1435)
Description: BSK_LPS_MCSF: BioMAP Diversity Plus: LPS Assay for Macrophage colony-stimulating factor (MCSF) Biomarker Activity (AID 2283083). To be noted: primary human HUVEC with PBMC; actives raise or lower the signal. Put shortly: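 Compound is added to a human vascular primary co-culture of umbilical vein endothelium and blood mononuclear cells. After 24 h, M-CSF is quantified by ELISA. Signal changes are fitted in both directions against DMSO.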

Read-out in experiment [3]: Tissue Factor, F3 (gene 2152)
Description: BSK_LPS_TissueFactor: BioMAP Diversity Plus: LPS Assay for Tissue Factor Biomarker Activity (AID 2283084). To be noted: primary human HUVEC with PBMC; actives raise or lower the signal. Put shortly:
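In this co-culture system of umbilical vein endothelium with PBMC, stimulated with LPS, cell-surface CD142 is detected by ELISA at 24 h. Endpoint values derive from bidirectional fitting, DMSO serving as baseline.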

Read-out in experiment [4]: Tumor necrosis factor (Homo sapiens) (UniProt P01375)
Description: BSK_LPS_TNFa: BioMAP Diversity Plus: LPS Assay for Tumour Necrosis Factor alpha (TNFa) Biomarker Activity (AID 2283085).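 As to AC50: TNFa protein level quantified by ELISA in the co-culture.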 To be noted: primary human HUVEC with PBMC; actives raise or lower the signal. In a few lines:
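TNFa was quantified by ELISA in LPS-activated co-cultures of human endothelial cells and PBMC, 24 h post-dosing. Both increases and decreases versus DMSO were fitted.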

Read-out in experiment [5]: Vascular cell adhesion molecule 1 (VCAM1), VCAM1 (gene 7412)
Description: BSK_LPS_VCAM1: BioMAP Diversity Plus: LPS Assay for Vascular cell adhesion molecule 1 (VCAM1) Biomarker Activity (AID 2283086). To be noted: primary human HUVEC with PBMC; actives raise or lower the signal. In a few lines: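 VCAM-1 quantified by ELISA in an LPS-activated co-culture of human endothelial cells and peripheral blood mononuclear cells, read 24 h post-treatment. Fitted in both directions versus DMSO; parallel SRB staining flags overt cytotoxicity.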

Read-out in a further experiment: CD38, CD38 (gene 952)
Description: BSK_SAg_CD38: BioMAP Diversity Plus: SAg Assay for CD38 Biomarker Activity (AID 2283087). To be noted: primary human HUVEC with PBMC; actives raise or lower the signal. In a few lines:
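CD38 quantified by ELISA (fluorescence) in a superantigen-activated endothelial cell–PBMC co-culture at 24 h post-dose. Activity fitted in both directions relative to DMSO; parallel SRB and Alamar Blue cytotoxicity read-outs.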

Read-out in another experiment: CD40, CD40 (gene 958)
Description: BSK_SAg_CD40: BioMAP Diversity Plus: SAg Assay for CD40 Biomarker Activity (AID 2283088). To be noted: primary human HUVEC with PBMC; actives raise or lower the signal. In a few lines: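 Fluorescence ELISA read-out of CD40 from umbilical vein endothelium plus peripheral blood mononuclear cells, sampled 24 h after dosing. Values come from bidirectional curve fitting with DMSO as baseline.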

Read-out in the next experiment: CD69, CD69 (gene 969)
Description: BSK_SAg_CD69: BioMAP Diversity Plus: SAg Assay for CD69 Biomarker Activity (AID 2283089).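 As to AC50: cell surface CD69 protein quantified by ELISA with fluorescence detection.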 To be noted: primary human HUVEC with PBMC; actives raise or lower the signal. In a few lines: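 ELISA, fluorescence read-out: CD69 on human umbilical vein endothelial cell + PBMC co-culture, 24 h post-dosing. Gain or loss of signal fitted bidirectionally against DMSO baseline.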

Read-out in experiment [6]: Monocyte Chemoattractant Protein-1 (MCP1), CCL2 (gene 6347)
Description: BSK_SAg_MCP1: BioMAP Diversity Plus: SAg Assay for Monocyte Chemoattractant Protein-1 (MCP1) Biomarker Activity (AID 2283090). To be noted: primary human HUVEC with PBMC; actives raise or lower the signal. Put shortly:
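Values derive from bidirectional fitting of ELISA-measured MCP1 against DMSO controls. Readings were taken 24 h after dosing human vascular endothelial cells co-cultured with peripheral blood mononuclear cells under superantigen stimulation.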

Read-out in experiment [7]: E-selectin (Homo sapiens) (UniProt P16581)
Description: BSK_SAg_Eselectin: BioMAP Diversity Plus: SAg Assay for Eselectin Biomarker Activity (AID 2283091). To be noted: primary human HUVEC with PBMC; actives raise or lower the signal. In a few lines: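 Primary human endothelial cells and peripheral blood mononuclear cells were co-cultured and exposed to chemical for 24 hours. E-selectin levels were then quantified by ELISA, with bidirectional curve fitting normalised to DMSO controls.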

Read-out in experiment [8]: Monokine induced gamma interferon (MIG), CXCL9 (gene 4283)
Description: BSK_SAg_MIG: BioMAP Diversity Plus: SAg Assay for Monokine induced gamma interferon (MIG) Biomarker Activity (AID 2283092). To be noted: primary human HUVEC with PBMC; actives raise or lower the signal. In a few lines:
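ELISA readout of MIG/CXCL9; primary human umbilical vein endothelial cells co-cultured with peripheral blood mononuclear cells; 24 h post-dose; gain/loss fit vs DMSO baseline.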

The nature of experiment [9]: BSK_SAg_PBMCCytotoxicity: PBMC Cytotoxicity Assessment in the BioMAP Diversity Plus: SAg Assay (AID 2283093).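 Also: fitted both ways against DMSO so a hit may be loss or gain of signal.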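 As to AC50: PBMC superantigen activated with SEB plus TSST-1 one hour after compound addition.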 To be noted: primary human HUVEC with PBMC. Put shortly:
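PBMC viability by Alamar Blue reduction, fluorescence read at 546/580 nm after 6 h dye exposure. Cells were dosed 1 h before SEB plus TSST-1 activation (20 ng/mL final each), then held 90 h; endothelial/PBMC human co-culture.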

Read-out in experiment [10]: Interleukin-8 (IL8), CXCL8 (gene 3576)
Description: BSK_SAg_IL8: BioMAP Diversity Plus: SAg Assay for Interleukin-8 (IL8) Biomarker Activity (AID 2283094). To be noted: primary human HUVEC with PBMC; actives raise or lower the signal. In a few lines: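 ELISA readout of IL-8 from a superantigen-activated endothelial/PBMC primary human co-culture, taken 24 h post-dosing and fitted in both directions against DMSO; parallel SRB total-protein staining flags overt cytotoxicity.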

The nature of experiment [11]: BSK_SAg_Proliferation: Cell Proliferation Assessment in the BioMAP Diversity Plus: SAg Assay (AID 2283095).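 Also: relative cell number as total protein by SRB absorbance in sub-confluent culture.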 To be noted: primary human HUVEC with PBMC. Put shortly:
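Relative cell number in the endothelial cell/PBMC co-culture was quantified at 96 h by SRB staining (0.1% SRB, 10% TCA fixation, read at 560 nm). Curves were fitted in both directions relative to DMSO baseline.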

Molecules are shown by their SMILES. The source made the active and inactive calls. The calls were made as follows: active = hit-call score of the fitted dose curve at least 0.9, where 1 is the maximum; inactive = score below 0.9.

Tumor necrosis factor (Homo sapiens), sequence (P01375 whole entry, looked up): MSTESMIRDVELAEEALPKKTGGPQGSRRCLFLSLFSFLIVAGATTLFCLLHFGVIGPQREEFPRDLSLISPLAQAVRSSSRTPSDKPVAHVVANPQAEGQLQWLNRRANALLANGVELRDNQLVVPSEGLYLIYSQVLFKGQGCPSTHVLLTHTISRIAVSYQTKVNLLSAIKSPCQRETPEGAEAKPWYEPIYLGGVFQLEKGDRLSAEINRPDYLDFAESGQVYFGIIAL
E-selectin (Homo sapiens), sequence (P16581 whole entry, looked up): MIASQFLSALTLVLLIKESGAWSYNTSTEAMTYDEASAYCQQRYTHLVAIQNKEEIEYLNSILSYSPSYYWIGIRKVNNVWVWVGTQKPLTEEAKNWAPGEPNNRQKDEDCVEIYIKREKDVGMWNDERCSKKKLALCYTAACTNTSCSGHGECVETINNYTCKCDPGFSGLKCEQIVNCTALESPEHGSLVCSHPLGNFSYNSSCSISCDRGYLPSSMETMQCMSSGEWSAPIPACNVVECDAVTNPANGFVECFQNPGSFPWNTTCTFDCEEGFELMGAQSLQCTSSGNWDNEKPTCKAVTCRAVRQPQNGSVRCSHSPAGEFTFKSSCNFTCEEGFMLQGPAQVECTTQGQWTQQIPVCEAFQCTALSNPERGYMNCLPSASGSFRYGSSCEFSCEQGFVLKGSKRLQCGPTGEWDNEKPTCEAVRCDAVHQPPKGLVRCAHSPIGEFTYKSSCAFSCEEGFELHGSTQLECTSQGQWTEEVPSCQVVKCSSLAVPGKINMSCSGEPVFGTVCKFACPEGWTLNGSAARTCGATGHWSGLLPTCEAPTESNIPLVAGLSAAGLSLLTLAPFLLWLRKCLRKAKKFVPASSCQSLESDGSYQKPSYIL

As to `CC(O)CCO` (configuration not stated), the outcome is “inactive” in experiment [1]; “inactive” in [2]; “inactive” in experiment [3]; “inactive” in experiment [4]; “inactive” in experiment [5]; “inactive” with CD38, CD38 (gene 952). For the same compound, the outcome with CD40, CD40 (gene 958) was “inactive”; with CD69, CD69 (gene 969), “inactive”; in experiment [6] it was “inactive”; in experiment [7] it was “inactive”; in experiment [8], “inactive”; in experiment [9] it was “inactive”. Further, the outcome in experiment [10] and in experiment [11] was inactive.
As usually defined, the AC50 is the midpoint of the concentration-response curve, whichever way the signal moves. Turning to `COc1cc(C=O)cc2c1[C@H](COC(N)=O)[C@]1(OC(C)=O)ON2C[C@H]2[C@@H]1N2C(C)=O`, the outcome in experiment [1] and in experiment [4] was inactive. Further, the AC50 in [2] is 3.97 µM (active); in experiment [3] it was 14.3 µM (active); in experiment [5], 16.7 µM (active); in the experiment with CD38, CD38 (gene 952), 15.9 µM (active); with CD40, CD40 (gene 958) it was 18.2 µM (active); in the experiment with CD69, CD69 (gene 969), 13.2 µM (active). Moreover, the concentration at half-maximal activity (AC50) was 5.75 µM (active) in [6]; 21.4 µM (active) in experiment [7]; 28.7 µM (active) in experiment [8]; 4.25 µM (active) in [9]; 8.56 µM (active) in [10]; 0.402 µM (active) in experiment [11].
Regarding `CCC[CH2][Sn]([Cl])([CH2]CCC)[CH2]CCC`, the result in [1] was inactive. Also, the AC50 in experiment [2] was 0.615 µM (active); in experiment [3] it was 0.148 µM (active); in experiment [4], 0.248 µM (active); in [5], 0.148 µM (active); with CD38, CD38 (gene 952) it was 0.248 µM (active); with CD40, CD40 (gene 958), 0.148 µM (active). Further, the concentration at half-maximal activity (AC50) with CD69, CD69 (gene 969) was 0.148 µM (active); in [6] it was 0.148 µM (active); in experiment [7] it was 0.148 µM (active); in experiment [8], 0.148 µM (active); in [9], 0.148 µM (active); in [10], 0.148 µM (active). Also, the AC50 in experiment [11] was 0.148 µM (active).
In the case of `[O-][Cl+]O`, the outcome in [1] is “inactive”; in experiment [2], “inactive”; in [3], “inactive”; in experiment [4], “inactive”; in experiment [5], “inactive”; with CD38, CD38 (gene 952) it was “inactive”. Further, the outcome with CD40, CD40 (gene 958) is “inactive”; with CD69, CD69 (gene 969) it was “inactive”; in [6], “inactive”; in [7], “inactive”; in [8] it was “inactive”; in experiment [9], “inactive”. Moreover, the result in [10] and in experiment [11] was inactive.
As for `CO[C@@H]1[C@H](OC(=O)NC(=O)CCl)CC[C@]2(CO2)[C@H]1[C@@]1(C)O[C@@H]1CC=C(C)C`, the AC50 in experiment [1] is 6.2 µM (active); in experiment [2], 3.16 µM (active); in experiment [4], 10 µM (active); in experiment [5], 7.31 µM (active); in the experiment with CD38, CD38 (gene 952), 6.2 µM (active); with CD40, CD40 (gene 958), 7.52 µM (active). Besides, the half-maximal activity concentration (AC50) was 3.89 µM (active) in experiment [7], 2.58 µM (active) in [10] and 2.45 µM (active) in experiment [11]. For the same compound, the outcome is “inactive” in experiment [3]; “inactive” with CD69, CD69 (gene 969); “inactive” in [6]; “inactive” in [8]; “inactive” in experiment [9].
As for `CC(C)N(Cc1ccccc1)C(=O)C(C)(C)C`, the outcome was “inactive” in experiment [1]; “inactive” in experiment [2]; “inactive” in [3]; “inactive” in [4]; “inactive” in [5]; “inactive” with CD38, CD38 (gene 952). The outcome with CD40, CD40 (gene 958) is “inactive”; with CD69, CD69 (gene 969) it was “inactive”; in experiment [6] it was “inactive”; in experiment [7] it was “inactive”; in experiment [8], “inactive”; in [9], “inactive”. In addition, the result in [10] and in experiment [11] was inactive.
`CCCCCOC(=O)c1ccccc1C(=O)OCCCCC`: the half-maximal activity concentration (AC50) in experiment [1] was 17.7 µM (active); in [2], 26.5 µM (active); in [4], 20 µM (active); in [5], 20 µM (active); with CD38, CD38 (gene 952), 31.6 µM (active); in the experiment with CD40, CD40 (gene 958), 24.8 µM (active). For the same compound, the AC50 in the experiment with CD69, CD69 (gene 969) was 20 µM (active); in [7], 32.4 µM (active); in experiment [10] it was 30.8 µM (active); in [11], 31.9 µM (active). Besides, the outcome in [3], in experiment [6], in [8] and in experiment [9] was inactive.
As for `c1ccc(NNc2ccccc2)cc1`, in experiment [1], the AC50 is 10.6 µM (active). The outcome in [2] was “inactive”; in [3], “inactive”; in experiment [4], “inactive”; in experiment [5], “inactive”; with CD38, CD38 (gene 952) it was “inactive”; with CD40, CD40 (gene 958), “inactive”. Also, the outcome with CD69, CD69 (gene 969) is “inactive”; in [6], “inactive”; in experiment [7], “inactive”; in [8] it was “inactive”; in [9] it was “inactive”; in [10], “inactive”. In experiment [11], the outcome was inactive.

Values taken from PubChem BioAssay (EPA / NIEHS).
